Assay type in all cases: functional
For assay [1], the system named is Plasmodium falciparum. Put plainly: GSK_TCMDC: Inhibition of Plasmodium falciparum 3D7 in whole red blood cells, using parasite LDH activity as an index of growth. Test compounds present at 2uM.
Assay [2] relates to Plasmodium falciparum. The assay can be described thus: GSK_TCMDC: Inhibition of Plasmodium falciparum Dd2 in whole red blood cells, using parasite LDH activity as an index of growth. Test compounds present at 2uM.
The subject of assay [3] is HepG2. Put plainly: GSK_TCMDC: Percent inhibition of human HepG2 cell line. Test compounds present at 10uM.

The results in this text go back to ChEMBL document CHEMBL1157539, “Thousands of chemical starting points for antimalarial lead identification” (Nature, 2010).

Usually Inhibition stands for the drop in the measured response relative to a control, in per cent. The low end stands for a weak effect, the high end for a strong effect.

Turning to `CCCn1c(O)nnc1SCC(=O)Nc1cc(C(F)(F)F)ccc1Cl`, the Inhibition was found to be 96% in assay [1], 94% in assay [2] and 0% in assay [3].
For `COc1ccc(-c2nc(NC(=O)CS(=O)(=O)c3ccccc3)sc2C)cc1` the same measures were 99%, 82% and 7%.
As to `CN(C)c1cccc2c1nc(-c1ccco1)n2CCNCc1ccccc1.O=C(O)C(F)(F)F`, the Inhibition in assay [1] was 98%; in assay [2], 97%; in assay [3], 0%.
For the molecule `Cc1ccc(C)c(S(=O)(=O)NCC2CCN(Cc3ccc(O)cc3)CC2)c1.O=C(O)C(F)(F)F`, the Inhibition came to 87% in assay [1], 57% in assay [2] and 16% in assay [3].
For the molecule `Cc1noc(C)c1-c1cccc(CNCc2cccc(-c3cccc(-c4nc5cccc(C)c5[nH]4)c3)c2)c1.O=C(O)C(F)(F)F`, the Inhibition in assay [1] is on record as 100%; in assay [2] it was 66%; in assay [3] it was 15%.
The corresponding values for `O=S(=O)(c1ccccc1Cl)N1CCCCC(c2ccc(C(F)(F)F)cc2)=N1` are 86%, 72% and 22%.
For `CC(=O)Nc1ccc(C#Cc2ccc(-c3c(C)[nH]c(C)c(Cl)c3=O)cc2)cc1` the same measures were 90%, 78% and 0%.
For `CCN1CCCC1CNC(=O)c1cc2c(-c3ccc(Cl)cc3)nn(C)c2s1` (centres undefined) the same measures were 96%, 20% and 27%.
`CS(=O)(=O)N1CC2(CCN(CCC(NC(=O)/C=C/c3ccccc3)c3ccc(Cl)c(Cl)c3)CC2)c2ccccc21` (centres undefined): the values for the Inhibition in assay [1], in assay [2] and in assay [3] were 97%, 55% and 18%, respectively.
The corresponding values for `O=C(/C=C/c1ccc(Cl)c(Cl)c1)NCCCCCN1CCC(CCNC(=O)/C=C/c2cc(C(F)(F)F)ccc2F)CC1` are 98%, 46% and 25%.
For `Cc1ccc(NC(=O)c2ccc(N3CCN(c4ccncc4)CC3)cn2)cc1F.O=C(O)C(F)(F)F` the same measures were 98%, 77% and 2%.
The corresponding values for `Cn1c(NCc2cc(F)cc3c2OCOC3)nc2cc(Nc3ccnc(Nc4cccc(CS(C)(=O)=O)c4)n3)ccc21` are 100%, 100% and 0%.
For `CN(C)CCCn1c(C(=O)OC(c2ccccc2)c2ccccc2)cc2cc(OCc3ccccc3)ccc21`, the values for the Inhibition in assay [1], in assay [2] and in assay [3] were 82%, 85% and 12%, respectively.
For `CC(C)NC(=O)c1cccc(-c2ccc(OCCN3CCCC3c3cc4ccccc4[nH]3)cc2)c1` (centres undefined) the same measures were 100%, 34% and 25%.
The corresponding values for `COc1cccc(Nc2nc(C)cc(NCc3ccc(-n4ccnc4)cc3)n2)c1` are 100%, 99% and 0%.
For `CCCCc1cc(NCc2ccncc2)nc(Nc2ccc(C)cc2)n1` the same measures were 100%, 59% and 7%.
On to `c1ccc(-c2nc(NCCCn3ccnc3)cc(-c3ccncc3)n2)cc1`, for which the Inhibition in assay [1] is listed as 100%; in assay [2], 100%; in assay [3], 42%.
`Cl.O=c1cc(NCCCNCc2ccc(Cl)c(Cl)c2)[nH]c2cc(Cl)ccc12`: the Inhibition in assay [1] worked out at 95%; in assay [2] it was 51%; in assay [3], 1%.
As for `COc1cc([N+](=O)[O-])ccc1NC(=O)Nc1ccc(OC(F)(F)F)cc1`, the Inhibition in assay [1] worked out at 84%; in assay [2], 72%; in assay [3], 14%.
For `CN1CCCc2cc(NC(=O)c3cc(-c4ccc(Cl)cc4)cs3)ccc2C1.O=C(O)C(F)(F)F` the same measures were 100%, 34% and 15%.
Take `Oc1ccc(Br)cc1C(O)CNCc1ccccc1OCc1ccccc1` (centres undefined): the results for the Inhibition in assay [1], in assay [2] and in assay [3] were 100%, 100% and 25%, respectively.
For the molecule `O=C1C(c2ccccc2)=C(Nc2cccc([N+](=O)[O-])c2)c2ccccc21`, the Inhibition in assay [1] is listed as 88%; in assay [2], 88%; in assay [3] it was 0%.
`CCCCCN1CCC(NC(=O)c2ccc(C(=O)Nc3ccc(C(C)C)cc3)cc2)CC1.O=C(O)C(F)(F)F`: the Inhibition in assay [1] was determined as 98%; in assay [2], 9%; in assay [3], 41%.
The corresponding values for `Cc1ccc(-c2nnc(-c3ccc(C(=O)NC4CCN(Cc5ccc(C#N)cc5)CC4)cc3)o2)cc1Br` are 91%, 7% and 41%.
`CC(Cc1ccc(OCCCCOc2ccccc2)cc1)NCCc1ccc(Oc2ccccc2)cc1` (centres undefined): the Inhibition amounted to 89% in assay [1], 95% in assay [2] and 99% in assay [3].
For `COc1ccccc1Cn1ccnc1SCC(=O)Nc1cc(C(F)(F)F)ccc1Cl` the same measures were 96%, 97% and 12%.
The corresponding values for `CC(Cc1ccc(NC(=O)c2ccc(CNCCc3ccccc3)cc2)cc1)NCCc1cccc(Cl)c1.Cl` (centres undefined) are 100%, 99% and 100%.
Consider `O=C(NCC1CCC(C(=O)NC2CCCc3ccccc32)CC1)c1ccc(O)c(-c2cccc([N+](=O)[O-])c2)c1` (centres undefined), for which the Inhibition worked out at 99% in assay [1], 97% in assay [2] and 2% in assay [3].
For the molecule `CCC1N=C(N)N=C(N)N1OCc1cccc2ccccc12` (centres undefined), the Inhibition is reported as 93% in assay [1], 1% in assay [2] and 66% in assay [3].
The corresponding values for `O=C(C=Cc1ccc(-c2ccccc2)cc1)N1CCC(CCN2CCC(c3c[nH]c4ccccc34)CC2)CC1` are 87%, 16% and 44%.
The corresponding values for `CC(C)c1sc(N2CCN(C)CC2)nc1C(=O)NCCc1cccc(Cl)c1.O=C(O)C(F)(F)F` are 91%, 15% and 9%.
Consider `COc1ccc(S(=O)(=O)Nc2cc(C)cc(Br)c2OC)cc1N1CCN(C(=O)C(Cl)(Cl)Cl)CC1.Cl`, for which the Inhibition in assay [1] was found to be 91%; in assay [2], 66%; in assay [3], 9%.
Regarding `O=C(CCC1CCCCC1)NCCNc1cccc2ccccc12`, the Inhibition in assay [1] was found to be 90%; in assay [2], 57%; in assay [3] it was 7%.
Consider `CCc1ccc(-n2cc(C(=O)c3cc(Br)ccc3O)cc(C#N)c2=O)cc1`, for which the Inhibition in assay [1] came out at 97%; in assay [2], 30%; in assay [3], 9%.
For `O=C(O)C(F)(F)F.O=S(=O)(NC1CCN(c2ccnc3ccccc23)C1)c1ccc(OC(F)(F)F)cc1` (centres undefined) the same measures were 88%, 0% and 34%.
The corresponding values for `COc1ccc(N2CCN(CCc3ccc(NC(=O)c4ccc([N+](=O)[O-])cc4)cc3)CC2)c(OC)c1` are 83%, 0% and 45%.
In the case of `O=c1nc(C=Cc2ccc(Br)cc2)oc2ccccc12`, the Inhibition in assay [1] was 97%; in assay [2], 66%; in assay [3], 0%.
The corresponding values for `CCN1CCN(c2cc(C)c3cc(NC(=O)c4ccc(OC)c(OC)c4)ccc3n2)CC1` are 90%, 23% and 28%.
For `COc1ccc2[nH]ccc(=NN=Cc3ccc(F)cc3)c2c1` the same measures were 98%, 54% and 2%.
`CC(=O)c1ccc(N2CCN(C(=O)Nc3ccc(Cl)cc3)CC2)cc1`: the values for the Inhibition in assay [1], in assay [2] and in assay [3] were 97%, 0% and 4%, respectively.
The corresponding values for `O=C(Nc1ccc(-c2csc(-c3nc4ccccc4[nH]3)c2)cc1)Nc1ccc(F)c(F)c1F` are 100%, 64% and 67%.
The corresponding values for `CCN(CC)CCCC(C)Nc1c2cc(OC)ccc2nc2cc(Cl)c([N+](=O)[O-])cc12` (centres undefined) are 100%, 89% and 12%.
For `O=C(O)c1ccc(-c2cnc3ccc(NC4CCC(O)CC4)nn23)cc1` (centres undefined) the same measures were 98%, 90% and 9%.
On to `COc1cccc(O)c1CN1CCC2(CCCN(Cc3ccc(F)cc3)C2)C1` (centres undefined), for which the results for the Inhibition in assay [1], in assay [2] and in assay [3] were 98%, 72% and 21%, respectively.
The corresponding values for `Cc1nc(N)nc(N)c1OCCCOc1cccc(Cl)c1Cl.Cl` are 93%, 95% and 59%.
For `C=C[C@]1(C)C[C@@H](OC(=O)CSC2CN3CCC2C3)[C@@]2(C)C3C(=O)CC[C@@]3(CC[C@H]2C)[C@@H](C)[C@@H]1O.Cl` (some centres undefined) the same measures were 91%, 75% and 18%.
In the case of `CCN(CC)c1cc(C)c2cc(NC(=O)c3cc(=O)c4ccccc4o3)ccc2n1`, the Inhibition in assay [1] worked out at 97%; in assay [2] it was 67%; in assay [3] it was 14%.
The corresponding values for `CC(C)(C)Oc1ccc(C[C@@H]2NC3(C(=O)N(Cc4ccc(Cl)c(Cl)c4)c4ccccc43)C3C(=O)N(c4ccc(Br)cc4)C(=O)C32)cc1` (some centres undefined) are 86%, 25% and 1%.
The corresponding values for `COCc1cccc(-c2cc(-c3ccc(S(C)(=O)=O)cc3)cnc2N)c1` are 98%, 88% and 10%.
The corresponding values for `CN1CCN(Cc2ccc(-c3ccc4c(Nc5cc(O)c(Cl)cc5F)ccnc4c3)o2)CC1` are 100%, 99% and 2%.
Consider `CC(C)(C)c1ccc(CNCC(C)(C)c2nc(-c3ccnc(N)n3)c(-c3ccc(Cl)c(O)c3)[nH]2)cc1.Cl`, for which the Inhibition in assay [1] came out at 100%; in assay [2], 54%; in assay [3] it was 28%.
For `CCCCCCOc1ccc(N2C(N)=NC(N)=NC2(C)C)cc1.Cl` the same measures were 98%, 0% and 5%.
For `Cc1cc(C(=O)Nc2ccc(C)c(-c3nc(N(C(=O)c4ccc(F)c(C)c4)C4CCNCC4)nc4c3ccc(=O)n4-c3c(F)cccc3F)c2)ccc1F` the same measures were 99%, 99% and 4%.
For `Cl.N=C(N)c1cccc(OCCCOc2cccc(NC(=O)Nc3ccc([N+](=O)[O-])cc3)c2)c1` the same measures were 98%, 22% and 16%.
In the case of `COc1cccc(-c2ccc(NC(=O)C3CCCN(Cc4cccc(OC)c4O)C3)cc2)c1` (centres undefined), the values for the Inhibition in assay [1], in assay [2] and in assay [3] were 98%, 78% and 13%, respectively.
The corresponding values for `N=C(N)c1ccc(NCc2cccc(C(=O)O)c2)cc1.O=C(O)C(F)(F)F` are 84%, 79% and 7%.
For `O=C(Nc1cccc(CN2CCCN(Cc3ncc[nH]3)CC2)c1)c1ccc(Cl)c(Cl)c1.O=C(O)C(F)(F)F` the same measures were 100%, 16% and 8%.
The corresponding values for `Cc1cc(O)c(-c2cc(C(=O)Nc3cccnc3)[nH]n2)cc1C` are 97%, 97% and 12%.
`CCN(c1ccccc1)S(=O)(=O)c1ccc(OC)c(NC(=O)c2cccc(C(F)(F)F)c2)c1`: the Inhibition is listed as 90% in assay [1], 70% in assay [2] and 9% in assay [3].
For the molecule `CS(=O)(=O)c1ccc2nc(NC(=O)c3csnn3)sc2c1`, the Inhibition in assay [1] is on record as 90%; in assay [2] it was 95%; in assay [3] it was 3%.
The corresponding values for `COc1ccccc1/C=C/C(=O)NC1CCC(CCN2CCc3ccc(-c4cc(C)no4)cc3CC2)CC1.Cl` (centres undefined) are 95%, 11% and 47%.
For `O=S(=O)(c1c(Cl)cc(Cl)cc1Cl)N1CCCCC(c2ccc(C(F)(F)F)cc2)=N1` the same measures were 98%, 99% and 6%.
The corresponding values for `Cc1sc2nc(CSc3ccccc3)nc(N3CCN(CC(=O)N4CCCC4)CC3)c2c1C` are 91%, 69% and 19%.
